Among all 360,000 compounds or so, about 700 (0.19%) were called active. The full list was thinned out, with actives kept by preference. Values without a mark were called inactive.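 How the source made its calls: active means activation above the run's mean over test compounds plus 3 SD (cut at about 23% in these data); inactive means the rest.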
target: Muscarinic acetylcholine receptor M5 (Homo sapiens) (UniProt P08912); assay: human M5 muscarinic receptor agonists, primary screen, CHO-K1 cells, Fluo-8 calcium fluorescence (AID 624037); details: CHO-K1 hM5 cells, at 3 µM, hits give high values, 0% DMSO wells, 100% maximal acetylcholine response;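 further: signal is peak over basal fluorescence ratio across the kinetic read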
Sequence (P08912 whole entry, looked up): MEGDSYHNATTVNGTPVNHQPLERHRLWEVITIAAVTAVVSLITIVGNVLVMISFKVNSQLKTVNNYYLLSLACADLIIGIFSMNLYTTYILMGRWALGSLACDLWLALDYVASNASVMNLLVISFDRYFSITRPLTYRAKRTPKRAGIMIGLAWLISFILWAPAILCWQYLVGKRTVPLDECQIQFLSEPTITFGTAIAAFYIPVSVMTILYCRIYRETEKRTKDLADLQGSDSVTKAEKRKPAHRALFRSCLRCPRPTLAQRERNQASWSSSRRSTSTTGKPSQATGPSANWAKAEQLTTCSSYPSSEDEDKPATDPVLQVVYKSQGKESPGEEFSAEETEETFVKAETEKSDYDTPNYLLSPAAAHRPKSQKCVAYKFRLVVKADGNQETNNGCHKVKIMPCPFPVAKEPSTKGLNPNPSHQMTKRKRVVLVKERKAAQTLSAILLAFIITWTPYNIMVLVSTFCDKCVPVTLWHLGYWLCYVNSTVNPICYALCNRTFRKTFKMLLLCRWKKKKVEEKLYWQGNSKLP

Point of comparison: `O=C(O)c1ccc2c(=O)n3c(nc2c1)/C(=C/c1ccc(OC(F)F)cc1OC(F)F)CC3`, activation -3.87%. Against it:
- Cc1cc2c(cc1S(=O)(=O)CCC(=O)NCc1ccccc1)OCC(=O)N2 — higher, 0.35%
- COc1ccc(NC(=O)CCS(=O)(=O)c2cc3c(cc2Cl)NC(=O)CO3)cc1OC — higher, -3.81%
- CCOC(=O)Cn1c(=O)oc2cc(S(=O)(=O)NCC3CCCO3)ccc21 (stereo unspecified) — higher, 1.72%
- Cc1ccc(S(=O)(=O)N2C[C@H]3n4c(=O)ccc(=O)n4C[C@H](OC(=O)NC4CCCC4)[C@@]3(O)C2)cc1 — higher, 0.5%
- CCC1(C(=O)c2ccccc2)C(c2cccc([N+](=O)[O-])c2)C1(C(=O)OC)C(=O)OC (stereo unspecified) — lower, -4.52%
- O=C(Oc1ccc(C(=S)N2CCOCC2)cc1)c1ccc(F)cc1 — higher, 3.46%
- CCC(C)(C)NC(=O)CN(C(=O)CCC(=O)Nc1nccs1)c1ccc2c(c1)OCO2 — higher, -2.1%
- COC(=O)c1sccc1-n1cccc1C(=O)C(=O)N1CCCCC1 — higher, -2.31%
- CC/C(=N\NC(=O)c1c(C)nc2ccccn12)c1ccc(Cl)cc1 — lower, -4.55%
- COc1ccc(N2C(=O)C3C(C2=O)C(C(=O)c2ccccc2)N2CCCC32)cc1 (stereo unspecified) — higher, 1.81%
- CCn1c(CNc2ccc(OC)cc2)nnc1SCC(=O)c1ccc(OC)cc1 — lower, -9.07%
- O=[N+]([O-])/C=C1\CCCCCN1 — higher, -0.84%
- CC(C)C(=O)Nc1ccc2c3c(cccc13)CC2 — lower, -5.26%
- N#CC1(Nc2ccc(-c3ccc(Cl)cc3)cc2)CCCC1 — higher, -3.18%
- COc1cc(Cl)c(S(=O)(=O)n2cnc(C)c2)cc1Cl — higher, 0.51%
- COc1ccc(Cl)cc1S(=O)(=O)N1CCC(O)(c2ccc(Cl)cc2)CC1 — higher, -0.77%
- COc1ccc(C)cc1NC(=O)CSc1nnc(CC(=O)Nc2ccccc2F)n1C — higher, -1.92%
- COc1ccc(OC)c(CN2C(=O)CCC2(C)c2nnnn2Cc2ccccc2)c1 (stereo unspecified) — higher, 2.06%
- COc1ccc(-n2c(C)csc2=S)cc1 — higher, -0.99%
- CCOC(=O)C1=C(CC)OC(N)=C(C#N)C1c1ccc(F)cc1F (stereo unspecified) — higher, -0.33%
- Cn1cc(CNC(=O)c2ccc(OC3CCN(Cc4ccccn4)CC3)cc2)cn1 — lower, -4.97%
- COc1ccc(SCCN2CCN(CC(C)C)CCC2=O)cc1 — higher, 1.8%
- O=C(COc1nc2ccccc2nc1N1CCOCC1)NCC(F)(F)F — higher, -2.71%
- Nc1nc2c(ncn2[C@@H]2O[C@H](CNCc3ccc(OCCCN4CCOCC4)cc3)[C@@H](O)[C@H]2O)c(=O)[nH]1 — higher, 0.62%
- O=[N+]([O-])c1cc(C(F)(F)F)ccc1NCCc1ccncc1 — higher, -2.99%
- O=C(/C=C/Nc1ccc(S(=O)(=O)Nc2cnc3ccccc3n2)cc1)c1cccnc1 — higher, -3.4%
- COCCN(C(=O)CCC(=O)Nc1ccccn1)C(C(=O)NCCC(C)C)c1ccc(OC)cc1 (stereo unspecified) — higher, -1.86%
- CCOc1ccc(C(=O)NC(=S)Nc2ccc(N3CCOCC3)c(Cl)c2)cc1[N+](=O)[O-] — higher, -0.99%
- COc1ccc(NC(=O)CN2C(=O)COc3ccc(S(=O)(=O)N4CCOCC4)cc32)c(OC)c1 — higher, 0.4%
- C[C@H]1COC(=O)[C@H](CC(=O)OC(C)(C)C)C/C=C\C[C@@H](CC(=O)N[C@H](CO)Cc2ccccc2)C(=O)N1 — higher, 0.74%
- Nc1ccn(C2CC(O)C(CO)O2)c(=O)n1 (stereo unspecified) — higher, 10.7%
- O=c1[nH]cnc(O)c1C(c1ccc(F)cc1)c1c(O)nc[nH]c1=O — higher, 0.85%
- Cc1occc(=O)c1OCc1c(Cl)cccc1Cl — lower, -4.28%
- Cc1occc1C(=O)NC1CCCN(Cc2ccc(CC(C)C)cc2)C1 (stereo unspecified) — higher, -1.97%
- Cc1ccc(Cn2c(C)c(C(=O)NCc3ccccc3C(F)(F)F)sc2=O)cc1 — higher, -2.26%
- Cc1c(C(=O)NCc2ccc(C#N)cc2)sc(=O)n1Cc1ccc(C(=O)N(C)C)cc1 — higher, 0.99%
- CCN(C(=O)COC(=O)c1cc(NS(=O)(=O)c2ccc(Cl)c([N+](=O)[O-])c2)ccc1O)C1CCCCC1 — higher, 2.95%
- CCC(CC)NC(=O)CSc1nnc(-c2c[nH]c3ccccc23)o1 — higher, -0.74%
- CC1=CC=CN2C1=NC(=O)CC2(C)C(=O)N(CC(=O)NC1CCCC1)c1ccccc1C (stereo unspecified) — higher, 0.83%
- COc1cc(=O)[nH]c(=O)n1C(=O)Cc1ccccc1 — higher, -1.68%
- COc1cc(C(=S)NCc2ccccc2)cc(Br)c1O — lower, -4.14%
- COc1cccc(-c2cnc3c(NC(C)=O)cc(-c4cc(F)ccc4OC)cn23)c1 — higher, -1.59%
- CCn1c(C(C)C)n[nH]c1=S — higher, 1.36%
- CCc1ccc(NC(=O)Cn2nnc(C(=O)NCc3ccc4c(c3)OCO4)c2N)cc1 — higher, -3.78%
- CCCn1nc2cc(C(=O)NCc3ccccc3)ccc2c1OCC — higher, -0.79%
- CC#CC[N+](C)(C)CCCCCC — lower, -16.5%
- CCc1ccc(NC(=O)C(C)OC(=O)/C=C/c2cccc([N+](=O)[O-])c2)cc1 (stereo unspecified) — higher, -0.62%
- CCCCN(C)CCNC(=O)CSCc1ccc(C)cc1 — lower, -6.02%
- Cc1ccc(CNC(=O)C(=O)c2cn(CC(=O)N3CCOCC3)c3ccccc23)cc1 — higher, -1.51%
- O=C1/C(=C/c2ccc3c(c2)OCO3)Oc2cc(OCC(=O)N3CC(O)C[C@H]3C(=O)O)ccc21 (stereo partly specified) — higher, 0.73%
- CCOCCCNC(=S)Nc1ccc2nc(N3CCN(CC)CC3)cc(C)c2c1 — lower, -4.11%
- Cn1cccc1C(C#N)c1ccccc1C#N (stereo unspecified) — higher, -3.67%
- O=C1c2ccccc2C(=O)N1CCOc1ccc(F)cc1 — higher, 11.9%
- Cc1cccc(C)c1-n1nnnc1C1(C)CCC(=O)N1CCOc1ccccc1 (stereo unspecified) — higher, 4.47%
- O=c1ccc(S(=O)(=O)N2CCCC2)cn1Cc1nc(-c2ccccc2)no1 — lower, -5.43%
- Cc1ccc(C)c(NC(=O)c2ccc(OC(=O)c3ccco3)cc2)c1 — higher, -2.18%
- Cc1csc(=O)n1CC(=O)OCC(=O)N(CC(C)C)c1c(N)n(Cc2ccccc2)c(=O)[nH]c1=O — higher, 3.34%
- CN(Cc1ccccc1)C(=O)COC(=O)/C=C/c1ccc2c(c1)OCO2 — higher, 0.5%
- CCNC(=O)C1(C)CCCN(Cc2noc(-c3ccccc3OC)n2)C1 (stereo unspecified) — higher, 1.13%
- Cc1ccc(CNC(=O)c2cccc3c2C(=O)c2ccc(N4CCC(C)CC4)cc2S3(=O)=O)cc1 — higher, 4.93%
- COc1ccc(S(=O)(=O)N2CCC(C(=O)NCCC(=O)Nc3ccccc3OC)CC2)cc1 — higher, -1.33%
- CN(c1ccccn1)c1ncnc2[nH]ncc12 — higher, -0.14%
- CN(C)/C=C/C(=O)c1cnc2sccn2c1=O — higher, -2.29%
- O=C(O)c1ccn(COc2ccc(Br)cc2)n1 — higher, -0.71%
- Cc1c(NC(=O)COC(=O)/C=C/c2cccc(F)c2)c(=O)n(-c2ccccc2)n1C — higher, 0.67%
- CCCCC[C@H]1CN(C2CCCCC2)C(=O)[C@@H]1CC(=O)NCc1ccc(OC)cc1 — lower, -4.19%
- COc1cc(N2C(=O)CC3(CCCC3)CC2=O)cc(OC)c1OC — higher, 1.4%
- Cc1ccc(C)c(NS(=O)(=O)c2ccc(OCC(=O)NCc3cccnc3)cc2)c1 — higher, -1.65%
- CC(C)(C)OC(=O)C[C@@H]1C/C=C\C[C@@H](CC(=O)NCCO)C(=O)N[C@H](Cc2c[nH]c3ccccc23)COC1=O — higher, -0.08%
- CCOC(=O)C=Cc1ccc(C(=O)OCC)[nH]1 — higher, 5.25%
- CSCCC(NC(=O)COc1ccccc1)C(=O)N(C)CC(=O)Nc1ccc(C)cc1 (stereo unspecified) — higher, 0.98%
- C=CC[n+]1c(-c2ccc(C)cc2)csc1NNC(=O)Nc1ccccc1 — higher, 0.82%
- O=C(Nc1cccc(Cl)c1)c1cc(S(=O)(=O)N2CCCCC2)c[nH]1 — higher, 4.63%
- CCOc1ccc(NC(=O)CN(C)C(=O)COc2cccc(CC)c2)cc1OCC — higher, -0.57%
- COc1ccc(CCNC(=S)N2CCN(S(=O)(=O)c3ccc(F)cc3)CC2)cc1 — higher, -3.34%
- Cc1nc(-c2ccc(Cl)cc2)sc1C1(C)CC(c2ccccc2F)=NO1 (stereo unspecified) — higher, -0.32%
- Cc1nc(C(=O)Nc2ccc(Cl)cc2)sc1C1(C)CC(c2ccccc2)=NO1 (stereo unspecified) — higher, 1.09%

In the case of `COc1ccc(Cl)cc1NC(=O)CCS(=O)(=O)c1cc2c(cc1C)NC(=O)CO2`, the activation was 38% (active).
`CN1C(=O)c2cccc3c(N)ccc(c23)C1=O` was tested, and the activation was 45.7% (active).
For `Cc1nn(C)cc1N1C(=O)c2cccc3c(N)ccc(c23)C1=O`, the activation was 91.9% (active).
In the case of `N#CC1(Nc2ccc3c4c(cccc24)CC3)CCCCC1`, the activation was 37.2% (active).
For `COc1cc(OC)c(-n2cc(-c3ccc(Cl)cc3)[nH]c2=O)cc1Cl`, the activation was 42.8% (active).
In the case of `COc1ccc(C(=O)/C=C/Nc2ccccn2)cc1`, the activation was 78% (active).
In the case of `CC(=O)Oc1ccc(Cn2c(C)c(C(=O)NCc3ccc(C#N)cc3)sc2=O)cc1`, the activation was 47.2% (active).
With `COc1cc(/C=C2/SC(=S)N(Cc3ccccc3)C2=O)cc(OC)c1O` the activation was 24.1% (active).
In the case of `Nc1c(C(=O)c2cccs2)sc2nsc(SCCN3CCCCC3)c12`, the activation was 121% (active).
For `CCOc1ccc(Cn2nnc(C(=O)NCc3ccccc3)c2N)cc1`, the activation was 34.7% (active).
With `CCN(CC)CCCC(C)n1c2nc(=O)[nH]c(=O)c-2nc2cc(Cl)ccc21` (stereo unspecified) the activation was 438% (active).
For `Cc1cccc2c1N(CCOc1ccccc1)C(=O)C2=O`, the activation was 30.5% (active).
In the case of `Cc1nc(C(=O)NCc2ccccc2)sc1C1(C)CC(c2cccnc2)=NO1` (stereo unspecified), the activation was 25.4% (active).

From PubChem BioAssay AID624037 (The Scripps Research Institute Molecular Screening Center, 2012)
